Structures are written as SMILES. In all, about 300,000 compounds went through this assay and about 37,000 (12%) were called active. No stated cut-off is given here; in the data, active means max response mostly above about 13% (no sharp cut-off); inactive means mostly below about 14%. Only a selection was taken, and actives are over-represented in it overall.

A short description of this test: Cycloheximide Counterscreen for Small Molecule Inhibitors of Shiga Toxin. Further: read at 38.3 µM for the half of the compounds with a filed dose; 0% is about no effect. The conditions noted are these: cell reporter, cycloheximide protein synthesis inhibition counterscreen; active compounds read high. Background: Counterscreens check selectivity or assay interference.
As to `CCn1cc(C(=O)OCC(=O)Nc2cccc(C)c2)c(=O)c2ccc(C)nc21`, the max response is -2.42% (inactive).

In the case of `O=C(COC(=O)c1ccc(F)cc1)NCCCc1ccccc1`, the max response is -9.6% (inactive).

On to `COc1ccc(C(=O)NC(C)CCc2ccccc2)c(OC)c1` (configuration not stated), for which the max response was 25.4% (active).

As for `CSc1ccc(/C=C/C(=O)NC23CC4CC(CC(C4)C2)C3)cc1`, the max response is 49.9% (active).

Turning to `CCCOc1ccc(C(=O)NCCc2ccccc2)cc1`, the max response is 27% (active).

For `COc1ccc(/C=C/C(=O)Nc2c(C)nn(C)c2C)cc1COc1ccc(Br)cc1`, the max response is -4.32% (inactive).

`O=C(Nc1ccc(C(=O)O)cc1)/C(=C\c1ccccc1)NC(=O)c1ccc(Br)cc1`: the max response was -2.74% (inactive).

Consider `COc1cccc2[nH]c(C(=O)NCCc3ccccc3)cc12`, for which the max response is 42.7% (active).

Turning to `O=C(NCCN1CCOCC1)c1ccc2c(c1)ncn2C1CCCC1`, the max response is 1.03% (inactive).

`COc1cccc(CNc2nc(C(F)(F)F)nc3ccccc23)c1`: the max response is -1.53% (inactive).

As to `CCOC(=O)Cc1csc(NC(NC(=O)OCC)(C(F)(F)F)C(F)(F)F)n1`, the max response was -0.89% (inactive).

In the case of `CCOc1ccc2nc(Cl)c(C3CC(c4ccccc4)=NN3C(=O)c3cccs3)cc2c1` (configuration not stated), the max response was -1.42% (inactive).

Take `CCC(=O)Nc1ccc2nn(-c3ccc(F)cc3)nc2c1`: the max response was 48.7% (active).

As to `COc1ccc(F)c(-c2nc(CN3CCC(c4ccccc4)CC3)c(C)o2)c1`, the max response is -1.94% (inactive).

Consider `O=C1c2ccccc2C(=O)N1CCc1nn[nH]n1`, for which the max response is -3.78% (inactive).

Turning to `COc1cc(NC(=O)CN(C)S(=O)(=O)c2ccc3nc(C)sc3c2)cc(OC)c1`, the max response is -1.04% (inactive).

Consider `COc1cc(NC(=O)c2ccccc2)c(OC)cc1NC(=O)Cc1ccccc1`, for which the max response is -0.835% (inactive).

For `NC(=O)COc1ccc(C23CC4CC(CC(C4)C2)C3)cc1`, the max response is 32.3% (active).

For `Cc1cc(C)cc(NC(=S)NCc2ccc(F)cc2)c1`, the max response is -3.19% (inactive).

For the molecule `CCn1nc(C)cc1C(=O)N1CCCC(C(=O)c2cccc(OC)c2)C1` (configuration not stated), the max response was 2.78% (inactive).

For the molecule `COCCN1C(=O)C(=O)/C(=C(/O)c2ccc(S(=O)(=O)N3CCOCC3)cc2)C1c1ccc(O)c(OC)c1` (configuration not stated), the max response was -5.59% (inactive).

With `CN1CCN(S(=O)(=O)c2ccc(NC(=O)c3ccco3)cc2)CC1`, the max response was 12% (inactive).

As to `CCC(C(=O)NCCC(C)C)N(Cc1ccccc1Cl)C(=O)c1snc(C(N)=O)c1N` (configuration not stated), the max response is -2.42% (inactive).

Turning to `O=C(c1ccccc1)c1ccc(OC(=O)N2CCCC2)cc1`, the max response is 37.5% (active).

As to `COc1ccc(NC(=O)c2c(C)oc3c2CCCC3)cc1`, the max response is 23.1% (active).

As to `Cc1cc2oc(=O)cc(-c3ccccc3)c2c(C)c1-c1ccc(OC(F)(F)F)cc1`, the max response is 17.1% (inactive).

Regarding `COC(=O)c1ccccc1NC(=O)Cc1ccccc1OC`, the max response was -2.67% (inactive).

On to `CCOCCCNC(=O)c1cn(CC(C)C)c(=O)c2c1c1ccccc1n2C`, for which the max response is 1.59% (inactive).

Regarding `Cc1ccc(N)cc1-n1c(C)ccc1C`, the max response was 23.9% (active).

`O=C(CCN1C(=O)[C@H]2CC=CC[C@H]2C1=O)NCc1nc(-c2ccccc2)no1`: the max response was 6.47% (inactive).

With `O=C(CSc1ccccn1)Nc1nc2c(ccc3ccccc32)s1`, the max response is 15% (inactive).

`O=C(Nc1cccn(Cc2ccccc2Cl)c1=O)NC1CCCCC1`: the max response is 10.8% (active).

As to `CCOc1ccc(NC(=O)CC2NCCNC2=O)cc1` (configuration not stated), the max response was 0.991% (inactive).

As to `O=C(Nc1ccc(Cl)cn1)c1ccc2c(c1)OCCO2`, the max response was 37.5% (active).

With `Cc1cc(=O)n2nc(N3CCCC(C(=O)NCc4cccc(Cl)c4)C3)sc2n1` (configuration not stated), the max response was -3.8% (inactive).

As for `CSc1ncc(C(=O)NCCCc2ccccc2)c(C)n1`, the max response was 10.8% (inactive).

For `COc1ccc(NC(=O)CCC(=O)Nc2cc(OC)c(NC(=O)c3ccco3)cc2OC)c(OC)c1`, the max response is -4.97% (inactive).

Consider `COc1ccc2c(c1OC)C(=O)OC2c1c(O)nc(SC)n(-c2ccccc2)c1=O` (configuration not stated), for which the max response is -1.46% (inactive).

With `CCOc1ccc2nc(N(CCCN(C)C)C(=O)c3ccc(C(=O)c4ccccc4)cc3)sc2c1`, the max response is -2.35% (inactive).

On to `O=[N+]([O-])c1ccc2c(c1)Nc1nc3ccccc3nc1N2`, for which the max response was 22.7% (active).

Regarding `N#C/C(=C1/CCCN1)c1ccccn1`, the max response is -2.58% (inactive).

Turning to `O=C(NCC1CCC(C(=O)O)CC1)OCc1ccccc1` (configuration not stated), the max response was -2.25% (inactive).

For the molecule `COC(=O)C1(C)NC(c2ccccc2OC)C2C(=O)N(c3ccccc3)C(=O)C21` (configuration not stated), the max response was -3.69% (inactive).

`COc1cccc(C(=O)Nc2cccnc2)c1OC`: the max response is 2.63% (inactive).

With `CCCCCc1ccc(-c2cn(Cc3ccc4ccccc4c3)nn2)cc1`, the max response was -2.64% (inactive).

Consider `COc1ccccc1CSc1nc2ccccc2[nH]1`, for which the max response was 41% (active).

For the molecule `COc1ccc(S(=O)(=O)NC(C)C(=O)N2CCCCCC2)cc1` (configuration not stated), the max response was -0.827% (inactive).

Regarding `Nc1ccccc1SC(C[N+](=O)[O-])c1ccccc1` (configuration not stated), the max response was 58.7% (active).

Regarding `Cc1cccc(Cn2cnc3c(N)c(C)c(C)cc32)c1`, the max response is -6.87% (inactive).

`Cc1nn(-c2ccccc2)c(C)c1/C=N/NC(=O)CSc1nc2ccccc2c(=O)n1-c1ccccc1`: the max response is -2.06% (inactive).

Regarding `O=C(NCCCc1ccccc1)C(=O)c1c[nH]c2ccccc12`, the max response is 14.7% (active).

For `Cc1cccc(CC(=O)N2CCN=C2SCc2ccc([N+](=O)[O-])cc2)c1`, the max response was -3.02% (inactive).

Turning to `CCCOc1ccc(Cc2c(O)nc(N)[nH]c2=O)cc1C`, the max response is -2.37% (inactive).

As to `COc1cc(OC)cc(C(=O)Nc2ccc(S(=O)(=O)Nc3cc(C)on3)cc2)c1`, the max response was -4.87% (inactive).

As to `COC(=O)C1=C(C)N(C)C(=O)NC1c1ccc([N+](=O)[O-])o1` (configuration not stated), the max response is -2.81% (inactive).

As for `O=S1(=O)CCN(Cc2ccccc2Cl)CC1`, the max response was -2.05% (inactive).

On to `CCOC(=O)C1=C(C)Nc2nc3ccccc3n2C1c1cccs1` (configuration not stated), for which the max response was -3.92% (inactive).

Turning to `COC(=O)c1ccccc1NC(=O)c1ccccc1NS(C)(=O)=O`, the max response is -1.19% (inactive).

Take `O=C(Nc1ccc(S(=O)(=O)NCC2CCCO2)cc1)c1ccc(F)cc1` (configuration not stated): the max response is -1.11% (inactive).

In the case of `Cc1ccc(-c2noc(C3CCCN(C(=O)c4cccc(Cl)c4)C3)n2)o1` (configuration not stated), the max response is 47.3% (active).

Consider `CCN(CC)c1ccc(/C=N/Nc2nc(C)cc(=O)[nH]2)cc1`, for which the max response is 1.51% (inactive).

For `O=C(Cc1ccc(Cl)cc1)NCc1nc(-c2ccccc2)no1`, the max response was 16.7% (inactive).

For the molecule `COc1cc(C(C)=O)ccc1OC(=O)CN1C(=O)c2ccccc2C1=O`, the max response was -2.6% (inactive).

In the case of `CCCNC(=O)OC[C@H]1O[C@H](CCO/N=C/[C@@H](NS(=O)(=O)c2ccc(C)cc2)[C@H](C)/C=C/CC(=O)OC)C=C[C@@H]1Oc1ccc(OC)cc1`, the max response was -2.36% (inactive).

As for `Cc1cc(C)nc(N(C#N)CC(=O)Nc2ccccc2)n1`, the max response was -2.23% (inactive).

On to `c1ccc2sc(SNC3CCCCC3)nc2c1`, for which the max response was 43.3% (active).

Turning to `C=CCN(N=Nc1cccc([N+](=O)[O-])c1)c1cccc([N+](=O)[O-])c1`, the max response was -2.01% (inactive).

For `Cc1cc(C(C)(C)C)n2nc(C)c(-c3ccccc3)c2n1`, the max response is -2.81% (inactive).

Consider `CN(C)C(=O)c1ccc(NC(=O)c2ccccc2-c2ccccc2)cc1`, for which the max response is -3.02% (inactive).

`O=C(Nc1ccc(OCC(=O)N2CCOCC2)cc1)c1cc(F)c(F)cc1Cl`: the max response is 2.51% (inactive).

Turning to `COC(=O)c1sc2ncccc2c1OCc1ccc(Cl)cc1Cl`, the max response is 4.4% (inactive).

`O=S(=O)(c1cnccc1N1CCN(/N=C/c2ccc(Br)cc2)CC1)N1CCCCC1`: the max response was -0.626% (inactive).

For `Cc1cccc(NC(=O)CSc2nc3[nH]ncc3c(=O)[nH]2)c1`, the max response is 6.25% (inactive).

For the molecule `CC(C(=O)NCC1CCCCC1)N(C)Cc1cccc(Cl)c1` (configuration not stated), the max response is -4.34% (inactive).

For `CCn1c(COc2ccccc2)nnc1SCC(=O)Nc1ccc2c(c1)OCCO2`, the max response was 8.26% (inactive).

Turning to `Cc1cc(C)cc(NS(=O)(=O)c2ccc(F)cc2)c1`, the max response is -2.02% (inactive).

`Cc1ccc(SCCC(=O)NCc2ccccn2)cc1`: the max response was -2.86% (inactive).

With `CCn1c(/C=C/Nc2ccccc2)[n+](CC)c2ccc(C(=O)OCC(F)(F)F)cc21`, the max response was -3.17% (inactive).

`COc1ccc(C2CC(c3cccs3)=NN2c2nc(C)c(C(C)=O)s2)cc1OC` (configuration not stated): the max response is 14% (inactive).

Take `CCc1ccc(CNC(=O)CCc2nc(-c3cccs3)no2)cc1`: the max response is -4.69% (inactive).

On to `CC(=O)Nc1ccc(S(=O)(=O)N2CCN(C3CCCCCCC3)CC2)cc1`, for which the max response was -5.2% (inactive).

On to `COCCCNC(NC(=O)c1ccc(OC)cc1)C(Cl)(Cl)Cl` (configuration not stated), for which the max response is -1.44% (inactive).

As to `Cc1ccc(C)c(NC(=O)CSc2nc3c(oc4ccccc43)c(=O)n2-c2ccccc2)c1`, the max response is 0.718% (inactive).

Regarding `CC(C(=O)N=Nc1c(O)n(C)c2ccc(Br)cc12)n1cnc2ccccc2c1=O` (configuration not stated), the max response is 1.79% (inactive).

Turning to `O=C(Nc1ccccc1Cl)/C(Cl)=C(\Cl)S(=O)c1ccccc1` (configuration not stated), the max response was 14.2% (inactive).

On to `CCOC(=O)c1ccc(NC(=O)c2ccc(NC(=O)C3CCCO3)cc2)cc1` (configuration not stated), for which the max response is 13.9% (inactive).

For the molecule `Cc1c(C(=O)NC(C)C2CC3CCC2C3)cccc1[N+](=O)[O-]` (configuration not stated), the max response is -3.79% (inactive).

For `Cc1ccc(NC(=O)c2ccccn2)cc1S(=O)(=O)N1CCOCC1`, the max response is 2.74% (inactive).

Regarding `Cc1cccc(-n2nc3c(c2NC(=O)c2cc4ccccc4o2)CS(=O)(=O)C3)c1`, the max response was -5.35% (inactive).

Turning to `CCOC(=O)c1c(/N=C/C2C(=O)CC(C)(C)CC2=O)sc(C)c1C`, the max response is -5.69% (inactive).

Turning to `O=C(NC1CCCC1)C1CC(=O)N(c2ccc(F)cc2)C1` (configuration not stated), the max response was -4.78% (inactive).

For `Cc1noc(NS(=O)(=O)c2ccc(NC(=O)C34CCC(CC3)C4)cc2)c1C`, the max response is -1.3% (inactive).

(Values after PubChem BioAssay AID2314 (National Center for Advancing Translational Sciences (NCATS), 2010).)
